Laboratory results published in PubChem BioAssay (Tox21).
Values without a mark were called inactive. Results filed as inconclusive are left out. Entries that show only a call come without a potency. Calls of active or inactive are those of the source. Unless noted, the call rests on the fitted dose curve; in most records, active means well fitted curve in the direction sought with a large enough effect in the repeat runs; inconclusive means weak or mixed curves; inactive means no such curve, though single readings can be large; an effect the other way counts as inactive or inconclusive.

Assays:
[1] = qHTS assay to identify small molecule agonists of the hypoxia (HIF-1) signaling pathway - cell viability counter screen (AID 1224844; calls by dose curve; further: nearly all actives have a fitted effect of over 50% in size; further: potency means the concentration at half of the fitted maximal effect)
Outline: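 ME-180 HRE-bla cells, 2,000/well, 0.5% dialyzed FBS; 5 hr settle, 17 hr compound at 37C/5% CO2; CCF4-AM reporter read first, then CellTiter-Glo luminescence after 30 min RT.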

[2] = qHTS assay to identify small molecule agonists of H2AX (AID 1224845; active means well fitted activation curve with a large enough effect in the signal ratio in the repeat runs, not every such curve was filed as active; the % refers to the signal ratio)
Outline: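 Wild-type CHO-K1 cells plated overnight, then exposed 3 hr at 37C to compounds at 15 concentrations (0.76% DMSO). Lysed, then HTRF anti-pH2AX(S139)-cryptate/anti-H2AX-d2 detection after 24 hr at room temperature; emissions 665 and 620 nm.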

[3] = qHTS assay to identify small molecule agonists of H2AX - cell viability counter screen (AID 1224847; calls by dose curve; further: nearly all actives have a fitted effect of over 30% in size; further: potency means the concentration at half of the fitted maximal effect)
Outline: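 CHO-K1 cells plated overnight at 37C, then exposed 3 h at 37C to compounds at 15 concentrations (0.76% DMSO final). Viability by CellTiter-Glo luminescence after 30 min at room temperature.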

[4] = qHTS RealTime-Glo MT Cell Viability Assay in HepG2 cells - 24 hour (AID 1224867); further: nearly all actives have a fitted effect of over 50% in size; further: potency means the concentration at half of the fitted maximal effect
Outline: (§1)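 Real-time, nonlytic viability: 600 HepG2 cells/well mixed with NanoLuc enzyme plus prosubstrate; 5 h settle, compound (DMSO) added by pintool; luminescence monitored over 40 h at 37 C.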

[5] = qHTS RealTime-Glo MT Cell Viability Assay in HEK293 cells - 32 hour (AID 1224868); further: nearly all actives have a fitted effect of over 50% in size; further: potency means the concentration at half of the fitted maximal effect
Outline: (§2)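 Cells + reagent dispensed (600 cells/well, HEK293) → 5 h at 37 C/5% CO2 → 23 nL compound in DMSO pinned → 40 h at 37 C → luminescence read at 0, 8, 16, 24, 32, 40 h.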

[6] = A CellTox Green Cytotoxicity Assay to monitor cytotoxicity in HEK293 cells - 0 hour (AID 1224869); further: nearly all actives have a fitted effect of over 50% in size
Outline: (§3)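 Nonlytic real-time cytotoxicity: HEK293 + CellTox Green reagent plated, 5 h preincubation, pintool compound addition (23 nL in DMSO), 37 C for 40 h, fluorescence measured at successive time points.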

[7] = qHTS RealTime-Glo MT Cell Viability Assay in HepG2 cells - 40 hour (AID 1224870); further: nearly all actives have a fitted effect of over 50% in size
Outline: (§4)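 HepG2 cells mixed with RealTime-Glo MT reagents (NanoLuc plus cell-permeant prosubstrate) were seeded at 600 cells/well, incubated 5 h at 37 C/5% CO2, then pinned with compounds in DMSO; nonlytic luminescence tracked viability during 40 h treatment.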

[8] = qHTS RealTime-Glo MT Cell Viability Assay in HEK293 cells - 16 hour (AID 1224872); further: nearly all actives have a fitted effect of over 50% in size; further: potency means the concentration at half of the fitted maximal effect
Outline: as §2

[9] = qHTS RealTime-Glo MT Cell Viability Assay in HepG2 cells - 8 hour (AID 1224873); further: nearly all actives have a fitted effect of over 55% in size; further: potency means the concentration at half of the fitted maximal effect
Outline: as §4

[10] = qHTS RealTime-Glo MT Cell Viability Assay in HEK293 cells - 40 hour (AID 1224874); conditions: RealTime-Glo luminescence; max response: stronger effect = lower value; further: nearly all actives have a fitted effect of over 50% in size; further: potency means the concentration at half of the fitted maximal effect
Outline: (§5)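 Cells were seeded together with NanoLuc luciferase and a prosubstrate that viable cells reduce to a luciferase substrate. After a 5 h incubation at 37 C/5% CO2, compounds were added and luminescence was measured repeatedly during 40 h of treatment.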

[11] = A CellTox Green Cytotoxicity Assay to monitor cytotoxicity in HEK293 cells - 24 hour (AID 1224875); further: nearly all actives have a fitted effect of over 45% in size
Outline: as §3

[12] = qHTS RealTime-Glo MT Cell Viability Assay in HepG2 cells - 32 hour (AID 1224877); further: nearly all actives have a fitted effect of over 55% in size; further: potency means the concentration at half of the fitted maximal effect
Outline: as §1

[13] = A CellTox Green Cytotoxicity Assay to monitor cytotoxicity in HepG2 cells - 24 hour (AID 1224878); further: nearly all actives have a fitted effect of over 45% in size; further: potency means the concentration at half of the fitted maximal effect
Outline: (§6)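 Read-out is fluorescence of a cyanine dye excluded from live cells that stains DNA of dead HepG2 cells, with signal proportional to cytotoxicity. Plates were read at 0, 8, 16, 24, 32 and 40 h after compound addition.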

[14] = A CellTox Green Cytotoxicity Assay to monitor cytotoxicity in HepG2 cells - 40 hour (AID 1224879); further: nearly all actives have a fitted effect of over 40% in size; further: potency means the concentration at half of the fitted maximal effect
Outline: as §6

[15] = qHTS RealTime-Glo MT Cell Viability Assay in HEK293 cells - 0 hour (AID 1224880); further: top concentration of the series differs between compounds; nearly all actives have a fitted effect of over 45% in size
Outline: as §5

[16] = qHTS assay to identify small molecule agonists of the hypoxia (HIF-1) signaling pathway (AID 1224846; active means well fitted activation curve with a large enough effect in the signal ratio in the repeat runs, not every such curve was filed as active; the % refers to the signal ratio)
Outline: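 Cell line: CellSensor HRE-bla ME-180; 2,000 cells/well; 0.5% dialyzed FBS; 5 h preincubation; DMSO compound pin transfer; 17 h, 37C, 5% CO2; CCF4-AM added; bla FRET signal scored for activation.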

[17] = A CellTox Green Cytotoxicity Assay to monitor cytotoxicity in HEK293 cells - 40 hour (AID 1224871); further: nearly all actives have a fitted effect of over 45% in size
Outline: as §3

[18] = A CellTox Green Cytotoxicity Assay to monitor cytotoxicity in HepG2 cells - 16 hour (AID 1224876); further: nearly all actives have a fitted effect of over 45% in size; further: potency means the concentration at half of the fitted maximal effect
Outline: as §6

[19] = qHTS assay to identify small molecule agonists of the estrogen related receptor (ERR) signaling pathway from Tox21 library (AID 1224849; calls by dose curve; further: nearly all actives have a fitted effect of over 15% in size); conditions: ERR reporter cell line, ONE-Glo luciferase, 18 h; at 92.4 µM (top of the series) unless noted
Outline: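 ERR cells, 6 h pre-incubation 37 C/5% CO2; cpd in DMSO pinned; 18 h 37 C; ONE-Glo added, 30 min RT; luminescence read. Agonist mode, qHTS.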

SMILES | Potency [1] | Potency [2] | Potency [3] | Potency [4] | Potency [5] | Potency [6] | Potency [7] | Potency [8] | Potency [9] | max response [10] | Potency [11] | Potency [12] | Potency [13] | Potency [14] | outcome [15] | outcome [16] | Potency [17] | Potency [18] | activity change, positive = activation [19] | Potency [10]
COC(=O)C1=CCCN(C)C1 | inactive | inactive | inactive | inactive | inactive | inactive | inactive | inactive | inactive | 3.81% | inactive | inactive | inactive | inactive | inactive | – | – | – | – | –
COC(=O)C(c1ccccc1)C1CCCCN1 (stereo unspecified) | inactive | inactive | inactive | – | inactive | inactive | inactive | inactive | – | 2.03% | inactive | inactive | inactive | inactive | inactive | inactive | inactive | inactive | – | –
N#CC(CCc1ccc(Cl)cc1)(Cn1cncn1)c1ccccc1 (stereo unspecified) | 30.9 µM (active) | inactive | 50.5 µM (active) | 38.9 µM (active) | 17.4 µM (active) | inactive | – | 21.9 µM (active) | 38.9 µM (active) | – | – | 43.6 µM (active) | 21.9 µM (active) | 24.5 µM (active) | inactive | – | – | 21.9 µM (active) | -69.7% | 17.4 µM (active)
Nc1cnn(-c2ccccc2)c(=O)c1Cl | inactive | inactive | inactive | – | inactive | inactive | inactive | inactive | inactive | 20.5% | – | inactive | inactive | inactive | inactive | inactive | inactive | inactive | – | –
Nc1n[nH]c(N)n1 | inactive | inactive | inactive | – | – | inactive | inactive | inactive | – | – | inactive | inactive | inactive | inactive | inactive | inactive | inactive | inactive | – | –
COc1cc2c(cc1OC)[C@@]13CCN4CC5=CCO[C@H]6CC(=O)N2[C@H]1[C@H]6[C@H]5C[C@H]43 | inactive | inactive | inactive | – | inactive | inactive | inactive | inactive | – | – | inactive | inactive | inactive | inactive | inactive | inactive | inactive | inactive | – | –
NC1=NC(=O)C(c2ccccc2)O1 (stereo unspecified) | inactive | inactive | inactive | – | inactive | inactive | inactive | inactive | inactive | 1.11% | inactive | inactive | inactive | inactive | inactive | inactive | inactive | inactive | – | –
COC(C)(C)C | inactive | inactive | inactive | – | inactive | inactive | inactive | – | – | 6.3% | – | inactive | inactive | inactive | inactive | inactive | – | inactive | – | –
